This passage reports Potency and activity change, negative = inhibition results from PubChem BioAssay (Tox21).

Inconclusive results are not listed. A number with no mark means an inactive call. Calls of active or inactive are those of the source. Calls follow the shape of the dose curve; as a rule, active = well fitted curve in the direction sought with a large enough effect in the repeat runs; inconclusive = weak or mixed curves; inactive = no such curve, though single readings can be large; an effect the other way counts as inactive or inconclusive.

The target of assay [1] is Cytochrome P450 2C19 (Homo sapiens) (UniProt P33261). Description: Cytochrome P450 Family 2 Subfamily C Member 19 (CYP2C19) small molecule antagonists: luciferase reporter qHTS assay (AID 1671197). Also: nearly all actives have a fitted effect of over 65% in size. As to activity change, negative = inhibition: series mostly up to about 120 µM. Summed up:
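Compounds were tested on CYP2C19 activity via proluciferin conversion to luciferin. The 37C, 1 h reaction followed NADPH addition; detection reagent stopped it.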

For assay [2], the target named is Cytochrome P450 2C9 (Homo sapiens) (UniProt P11712). Description: Cytochrome P450 Family 2 Subfamily C Member 9 (CYP2C9) small molecule antagonists: luciferase reporter qHTS assay (AID 1671198). Also: nearly all actives have a fitted effect of over 50% in size. As to activity change, negative = inhibition: series mostly up to about 120 µM. An outline of the steps:
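P450-Glo proluciferin substrate with CYP2C9 enzyme; 10 min RT preincubation, then NADPH regeneration 1 h at 37C; luciferin detection reagent 20 min RT, luminescence in relative luminescence units.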

In assay [3] the target is Voltage-gated inwardly rectifying potassium channel KCNH2 (Homo sapiens) (UniProt Q12809). Description: Human Ether-a-go-go-Related Gene (hERG) channel small molecule antagonists: fluorescence cell-based qHTS assay (AID 1671200). Also: nearly all actives have a fitted effect of over 50% in size.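 As to activity change, negative = inhibition: hERG-expressing U2OS cells given a thallium stimulus after FluxOR II dye loading; series mostly up to about 77 µM.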 Summed up: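 Kinetic two-minute fluorescence traces, sampled at 1 s, were collected following thallium stimulus of U2OS cells (1000 per well) that had been cultured overnight at 37 C and loaded with FluxOR II.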
Voltage-gated inwardly rectifying potassium channel KCNH2 (Homo sapiens), sequence (Q12809 whole entry, looked up): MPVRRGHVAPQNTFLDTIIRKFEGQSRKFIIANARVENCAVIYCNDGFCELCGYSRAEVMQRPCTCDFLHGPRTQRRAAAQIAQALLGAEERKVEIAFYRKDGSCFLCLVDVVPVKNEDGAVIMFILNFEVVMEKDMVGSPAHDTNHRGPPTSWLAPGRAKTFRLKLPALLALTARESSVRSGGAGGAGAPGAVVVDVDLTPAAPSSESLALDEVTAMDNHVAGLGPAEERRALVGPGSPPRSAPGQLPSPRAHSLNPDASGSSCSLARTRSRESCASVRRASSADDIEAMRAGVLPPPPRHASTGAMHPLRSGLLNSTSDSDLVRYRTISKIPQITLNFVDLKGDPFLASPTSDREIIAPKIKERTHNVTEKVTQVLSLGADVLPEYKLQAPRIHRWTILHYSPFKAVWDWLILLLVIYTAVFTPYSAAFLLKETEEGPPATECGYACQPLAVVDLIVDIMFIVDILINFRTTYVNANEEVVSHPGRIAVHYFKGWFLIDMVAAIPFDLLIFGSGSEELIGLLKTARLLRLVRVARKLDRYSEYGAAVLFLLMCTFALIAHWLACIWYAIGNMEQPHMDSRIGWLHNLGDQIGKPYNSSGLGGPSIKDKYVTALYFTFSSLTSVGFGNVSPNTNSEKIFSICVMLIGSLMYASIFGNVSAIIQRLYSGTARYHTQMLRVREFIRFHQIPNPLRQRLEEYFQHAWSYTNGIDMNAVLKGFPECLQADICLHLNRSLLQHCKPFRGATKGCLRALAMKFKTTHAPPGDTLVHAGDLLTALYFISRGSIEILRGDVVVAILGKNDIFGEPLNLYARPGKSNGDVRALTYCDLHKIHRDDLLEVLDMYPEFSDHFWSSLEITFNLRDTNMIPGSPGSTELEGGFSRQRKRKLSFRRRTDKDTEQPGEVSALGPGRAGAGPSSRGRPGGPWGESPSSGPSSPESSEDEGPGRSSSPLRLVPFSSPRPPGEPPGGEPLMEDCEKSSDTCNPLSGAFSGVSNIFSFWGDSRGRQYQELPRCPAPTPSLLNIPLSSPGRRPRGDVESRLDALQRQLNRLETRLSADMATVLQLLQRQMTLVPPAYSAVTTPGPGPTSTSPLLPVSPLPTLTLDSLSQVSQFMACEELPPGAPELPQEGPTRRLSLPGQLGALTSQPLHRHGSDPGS

Assay [4] concerns the target Cytochrome P450 3A4 (Homo sapiens) (UniProt P08684). Description: Cytochrome P450 Family 3 Subfamily A Member 4 (CYP3A4) small molecule antagonists: luciferase reporter qHTS assay (AID 1671201). Also: nearly all actives have a fitted effect of over 50% in size. As to activity change, negative = inhibition: series mostly up to about 120 µM. Summed up:
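Proluciferin-to-luciferin conversion by CYP3A4, NADPH-regenerated, 1 h RT; luminescence read as RLU. Ketoconazole as control.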

For assay [5], the target named is Cytochrome P450 1A2 (Homo sapiens) (UniProt P05177). Description: Cytochrome P450 Family 1 Subfamily A Member 2 (CYP1A2) small molecule antagonists: luciferase reporter qHTS assay (AID 1671199). Also: nearly all actives have a fitted effect of over 50% in size. As to activity change, negative = inhibition: series mostly up to about 120 µM. Summed up: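 Read-out is luminescence from luciferin detection reagent (20 min) proportional to CYP1A2 activity; compounds in DMSO preincubated 10 min with enzyme and proluciferin substrate, then NADPH regeneration solution, 1 h, room temperature.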
Cytochrome P450 1A2 (Homo sapiens), sequence (P05177 whole entry, looked up): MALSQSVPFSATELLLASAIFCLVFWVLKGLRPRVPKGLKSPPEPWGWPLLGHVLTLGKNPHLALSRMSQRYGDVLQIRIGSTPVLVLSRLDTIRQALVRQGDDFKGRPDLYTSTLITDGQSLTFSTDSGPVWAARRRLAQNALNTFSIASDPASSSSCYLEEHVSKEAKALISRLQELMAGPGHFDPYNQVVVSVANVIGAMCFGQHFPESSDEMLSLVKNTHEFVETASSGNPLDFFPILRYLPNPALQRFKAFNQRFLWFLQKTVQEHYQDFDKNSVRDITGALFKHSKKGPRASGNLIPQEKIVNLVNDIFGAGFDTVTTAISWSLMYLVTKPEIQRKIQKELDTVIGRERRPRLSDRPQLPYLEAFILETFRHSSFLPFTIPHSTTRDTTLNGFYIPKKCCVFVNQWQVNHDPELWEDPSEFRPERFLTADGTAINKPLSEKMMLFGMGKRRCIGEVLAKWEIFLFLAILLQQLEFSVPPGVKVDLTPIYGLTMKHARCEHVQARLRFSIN
% is scaled to controls: 0 for no effect and ±100 for the full control effect; potency is read from the fitted curve at half-maximal effect.

Cytochrome P450 2C19 (Homo sapiens), sequence (P33261 whole entry, looked up): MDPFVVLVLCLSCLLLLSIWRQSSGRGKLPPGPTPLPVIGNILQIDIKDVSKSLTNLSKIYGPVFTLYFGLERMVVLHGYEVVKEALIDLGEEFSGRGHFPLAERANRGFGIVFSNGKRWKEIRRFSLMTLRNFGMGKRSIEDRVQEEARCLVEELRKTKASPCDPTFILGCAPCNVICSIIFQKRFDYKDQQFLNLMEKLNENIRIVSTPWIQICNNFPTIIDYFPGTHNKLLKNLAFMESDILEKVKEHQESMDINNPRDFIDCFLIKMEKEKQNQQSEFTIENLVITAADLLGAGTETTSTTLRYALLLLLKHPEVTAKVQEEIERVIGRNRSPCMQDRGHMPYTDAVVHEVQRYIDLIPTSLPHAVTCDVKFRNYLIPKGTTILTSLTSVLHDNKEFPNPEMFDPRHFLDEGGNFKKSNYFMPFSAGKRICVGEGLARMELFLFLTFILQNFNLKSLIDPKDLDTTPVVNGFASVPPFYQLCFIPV
Cytochrome P450 2C9 (Homo sapiens), sequence (P11712 whole entry, looked up): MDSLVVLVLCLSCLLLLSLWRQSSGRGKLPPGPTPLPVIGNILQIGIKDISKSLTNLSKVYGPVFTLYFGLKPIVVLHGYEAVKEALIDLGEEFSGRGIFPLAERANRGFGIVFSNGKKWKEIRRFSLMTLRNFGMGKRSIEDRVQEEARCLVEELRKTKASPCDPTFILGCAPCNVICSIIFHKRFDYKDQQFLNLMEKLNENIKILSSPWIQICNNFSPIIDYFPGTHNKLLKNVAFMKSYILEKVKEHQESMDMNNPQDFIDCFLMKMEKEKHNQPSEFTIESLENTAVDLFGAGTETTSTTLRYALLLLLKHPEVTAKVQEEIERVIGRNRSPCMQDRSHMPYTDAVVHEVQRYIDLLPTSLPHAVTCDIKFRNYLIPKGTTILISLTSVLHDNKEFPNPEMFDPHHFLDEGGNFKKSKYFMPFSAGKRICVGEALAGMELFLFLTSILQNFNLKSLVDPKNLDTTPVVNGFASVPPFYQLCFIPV
Cytochrome P450 3A4 (Homo sapiens), sequence (P08684 whole entry, looked up): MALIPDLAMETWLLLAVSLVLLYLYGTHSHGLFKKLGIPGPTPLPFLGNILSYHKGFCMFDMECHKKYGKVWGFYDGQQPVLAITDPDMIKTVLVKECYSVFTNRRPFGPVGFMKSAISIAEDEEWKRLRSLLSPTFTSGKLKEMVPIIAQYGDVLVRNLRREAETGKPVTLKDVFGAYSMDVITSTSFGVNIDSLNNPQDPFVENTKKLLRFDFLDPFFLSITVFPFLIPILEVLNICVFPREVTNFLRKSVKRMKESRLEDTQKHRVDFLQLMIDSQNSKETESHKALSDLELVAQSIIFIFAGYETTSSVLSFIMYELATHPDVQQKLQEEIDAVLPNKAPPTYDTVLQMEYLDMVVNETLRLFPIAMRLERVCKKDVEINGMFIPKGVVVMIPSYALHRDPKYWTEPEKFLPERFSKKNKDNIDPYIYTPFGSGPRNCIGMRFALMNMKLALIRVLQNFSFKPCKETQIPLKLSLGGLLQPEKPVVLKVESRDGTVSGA

For the compound `C/C=C/C(=O)CC`, the Potency result in assay [1] is “inactive”. The values for the activity change, negative = inhibition in assay [2] and in assay [3] were -11% [at 23.6 µM] and 2.39% [at 15.8 µM], respectively.
In the case of `CCOC(=O)c1cccnc1`, the Potency result in assay [1], in assay [2], in assay [3] and in assay [4] was “inactive” in each case.
As for `CC[N+](C)(CC)CCOC(=O)C(O)(c1ccccc1)C1CCCCC1` (configuration not stated), the Potency result in assay [2], in assay [5] and in assay [3] was “inactive” each time.
Take `O=C1OC(=O)C2C3C=CC(C3)C12` (configuration not stated): the Potency result in assay [1], in assay [5], in assay [3] and in assay [4] was “inactive” throughout.
For the compound `O=C(O)c1ccccc1Cl`, the Potency entry in assay [1], in assay [5], in assay [3] and in assay [4] was “inactive” each time.
For the compound `c1ccc(-c2ccccn2)nc1`, the Potency entry in assay [1], in assay [3] and in assay [4] was “inactive” in each case. Also, in assay [5], the Potency was 71 µM (active).
For the compound `C=CC1CC2C=CC1C2` (configuration not stated), the Potency result in assay [2], in assay [5] and in assay [3] was “inactive” throughout.
For the compound `CCCOC(C(=O)OC1CCN(C)CC1)(c1ccccc1)c1ccccc1`, the Potency entry in assay [2] and in assay [5] was “inactive” in each case.
For the compound `C[N+](C)(C)CCOC(=O)CCC(=O)OCC[N+](C)(C)C`, the Potency result in assay [2], in assay [5], in assay [3] and in assay [4] was “inactive” each time.
Consider `CCCCCCCCCCO[C@@H]1O[C@H](CO)[C@@H](O)[C@H](O)[C@H]1O`, for which the Potency result in assay [2], in assay [5] and in assay [3] was “inactive” throughout.
For the compound `Nc1cccc([N+](=O)[O-])c1`, the Potency in assay [1] was 69.5 µM (active); in assay [5], 39.1 µM (active). The Potency entry in assay [3] and in assay [4] was “inactive” in each case.
On to `CCCC(=O)Nc1ccc(O)c(C(C)=O)c1`, for which the Potency result in assay [1], in assay [3] and in assay [4] was “inactive” each time. In addition, the Potency in assay [5] is 9.77 µM (active).
Turning to `C=C(C)C(=O)OCCOCC`, the Potency in assay [1] was 80 µM (active); in assay [5], 40.1 µM (active). Also, the Potency result in assay [3] and in assay [4] was “inactive” each time.
Consider `CCN(CC)CCOC(=O)C(c1ccccc1)C1CCCCC1` (configuration not stated), for which, in assay [2], the Potency entry is “inactive”. Further, the Potency was 3.63 µM (active) in assay [5] and 6.01 µM (active) in assay [3].
With `C[N+]1(CC2COC(c3ccccc3)(C3CCCCC3)O2)CCCCC1` (configuration not stated), the Potency result in assay [1] and in assay [5] was “inactive” each time. The Potency was 15.1 µM (active) in assay [3] and 3.89 µM (active) in assay [4].
For the compound `C[Si](C)(CCCN)O[Si](C)(C)CCCN`, the Potency was 39.9 µM (active) in assay [1], 25.2 µM (active) in assay [5] and 2.52 µM (active) in assay [4]. Moreover, the Potency result in assay [3] is “inactive”.
With `COCCCN1CCC(NC(=O)c2cc(Cl)c(N)c3c2OCC3)CC1`, the Potency in assay [2] was 3.09 µM (active). For the same compound, the Potency entry in assay [5], in assay [3] and in assay [4] was “inactive” each time.
`Nc1ccc(S(=O)(=O)Nc2ccccc2)cc1`: the Potency entry in assay [2], in assay [5] and in assay [3] was “inactive” each time.
For `C[C@@H]1C[C@H]2O[C@@]3(O[C@@H]2C(C)(C)O)[C@H](O)[C@@]2(C)[C@@H]4CC[C@H]5C(C)(C)[C@@H](O[C@@H]6OC[C@@H](O)[C@H](O)[C@H]6O)CC[C@@]56C[C@@]46CC[C@]2(C)[C@@H]13`, the Potency entry in assay [1] and in assay [3] was “inactive” each time.
Turning to `CC(C)C[C@H]1C(=O)N2CCC[C@H]2[C@]2(O)O[C@](NC(=O)[C@@H]3C=C4c5cccc6[nH]c(Br)c(c56)C[C@H]4N(C)C3)(C(C)C)C(=O)N12`, the Potency in assay [1] was 21.4 µM (active). The Potency result in assay [5] and in assay [3] was “inactive” throughout.
`C#Cc1cccc(Nc2ncnc3cc(OCCOC)c(OCCOC)cc23)c1`: the Potency entry in assay [1], in assay [5] and in assay [3] was “inactive” throughout.
As to `c1ccc(C(O[C@H]2CCCN(CCc3ccc4c(c3)OCO4)C2)c2ccccc2)cc1`, the Potency in assay [2] is 15.5 µM (active); in assay [5] it was 30.9 µM (active); in assay [3], 0.535 µM (active).
As to `O=C(O)C(S)C(S)C(=O)O` (configuration not stated), the Potency result in assay [1], in assay [5], in assay [3] and in assay [4] was “inactive” in each case.
On to `OCc1cc(C(O)CNCCCCCCOCCCCc2ccccc2)ccc1O` (configuration not stated), for which the Potency entry in assay [1] and in assay [5] was “inactive” each time. Further, in assay [3], the Potency is 2.68 µM (active).
Regarding `CN(Cc1ccc(C(C)(C)C)cc1)Cc1cccc2ccccc12`, the Potency is 8.71 µM (active) in assay [1] and 19 µM (active) in assay [3]. In addition, the Potency entry in assay [4] was “inactive”.
For `CCOC(=O)C(=O)CCc1ccccc1`, the Potency in assay [1] is 8.71 µM (active). For the same compound, the Potency entry in assay [5], in assay [3] and in assay [4] was “inactive” in each case.
Take `CC(=O)c1ccc2c(c1)N(CCCN(C)C)c1ccccc1S2`: the Potency result in assay [2] is “inactive”. Also, in assay [5], the Potency was 11 µM (active).
Regarding `O=C(O)CNCC(=O)O`, the activity change, negative = inhibition in assay [2] was -0.595% [at 10.5 µM]; in assay [5], -1.26% [at 10.5 µM]; in assay [3], 4.26% [at 6.97 µM]; in assay [4] it was 0.283% [at 10.5 µM].
Consider `CCCCCCCCCCCCCCCCOS(=O)(=O)O`, for which the Potency entry in assay [1], in assay [5], in assay [3] and in assay [4] was “inactive” in each case.
Regarding `O=C(O)c1ccc(S(=O)(=O)O)cc1C(=O)O`, the Potency entry in assay [2], in assay [5], in assay [3] and in assay [4] was “inactive” throughout.
As for `CCC(=O)O[C@]1(C(=O)CCl)[C@@H](C)C[C@H]2[C@@H]3CCC4=CC(=O)C=C[C@]4(C)[C@@]3(F)[C@@H](O)C[C@@]21C`, the Potency in assay [2] is 30.9 µM (active). The Potency result in assay [5] and in assay [3] was “inactive” each time.
`CCCCNc1ccc(C(=O)OCCOCCOCCOCCOCCOCCOCCOCCOCCOC)cc1`: the Potency in assay [2] is 12.3 µM (active). Also, the Potency entry in assay [5] and in assay [3] was “inactive” each time.
In the case of `O=[N+]([O-])c1ccc2[nH]ncc2c1`, the Potency result in assay [2], in assay [3] and in assay [4] was “inactive” throughout. Moreover, in assay [5], the Potency was 31.7 µM (active).
On to `O=C(NCCO[N+](=O)[O-])c1cccnc1`, for which the Potency entry in assay [2], in assay [5] and in assay [3] was “inactive” throughout.
Regarding `CCCCCCc1ccc(-c2ccc(C#N)cc2)cc1`, the Potency is 44 µM (active) in assay [1] and 31.2 µM (active) in assay [5]. The Potency entry in assay [4] is “inactive”.
In the case of `CCCCc1ncc(/C=C(\Cc2cccs2)C(=O)O)n1Cc1ccc(C(=O)O)cc1`, the Potency entry in assay [1] and in assay [3] was “inactive” throughout.
For `CCC(C)c1cc(C(C)(C)C)c(O)c(C(C)(C)C)c1` (configuration not stated), in assay [1], the Potency entry is “inactive”. Also, the Potency is 62.1 µM (active) in assay [5] and 19.6 µM (active) in assay [4].
As to `CCCCCCCCCCCCCCOS(=O)(=O)O`, the Potency entry in assay [1], in assay [5], in assay [3] and in assay [4] was “inactive” throughout.
On to `O=C(OCCCCCCOC(=O)c1ccccc1)c1ccccc1`, for which the figures for the Potency in assay [2] and in assay [5] were 7.96 µM (active) and 3.17 µM (active), respectively. Further, the Potency entry in assay [3] and in assay [4] was “inactive” each time.
